Sampled rows, rich in hits. Any-hit rate of the full collection: about 8%.
KB-3-1 cytotox – kills parental KB-3-1 adenocarcinoma cells. actives 1.4% (n = 400,000). Potency, µM (top dose mostly 46.1 µM), usual class: cytotoxic. KB-3-1 viability, CellTiter-Glo ATP luminescence, 72 h; also: nearly all actives have a fitted effect of over 60% in size
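72 h, 37 °C compound treatment of KB-3-1 parental cells; CellTiter-Glo added, 10 min, luminescence read. Data corrected against DMSO-only plates and normalized before curve fitting.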
HT1080NT lethal – kills 2HG-producing HT-1080-NT fibrosarcoma cells; HT-1080-NT fibrosarcoma viability, CellTiter-Glo ATP luminescence, 48 h; AID 686970; actives 1.6% (n = 360,000); Potency, µM (highest dose often 46.1 µM), hits mostly cytotoxic;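 also: NT is the 2HG producing partner of a matched IDH1 knockdown line; nearly all actives have a fitted effect of over 55% in size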
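Luminescent CellTiter-Glo readout after 48 hours of compound exposure at 37 degrees C defined viability of HT-1080-NT cells. Activity was normalized to DMSO wells and cell-free media wells; concentration-response curves were fitted and assigned curve classes.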
SW480 rereplic – DNA re-replication induction in SW480 cells | SW480 DNA re-replication, Hoechst DNA content imaging, 48 h | actives 1.8% (n = 340,000) | Potency, µM (series often up to 46.1 µM), most hits filed as activators; also: nearly all actives have a fitted effect of over 55% in size
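Hoechst fluorescence of nuclei (405 nm excitation, 500-530 nm emission) measured by plate-scanning imager after 48 hr compound exposure at 37 C; re-replication scored as increased number of nuclei with elevated intensity.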
HT1080 IDH1KD tx – toxicity to HT-1080 IDH1 knockdown cells (counter line); HT-1080 IDH1 knockdown viability, ATP luminescence, 48 h; Potency, µM (titrated, usually from 46.1 µM), actives largely listed as cytotoxic; actives 2% (n = 360,000)
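IDH1KD HT-1080 cells, 750/well, RPMI + 5% FBS; compound pinned after 2 h settling; 48 h, 37 °C; CellTiter-Glo luminescence; % activity normalised to DMSO and no-cell wells; curves fitted, classed by r2 and efficacy.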
KB-V1 MDR tox – kills drug-selected multidrug resistant KB-V1 cells. KB-V1 MDR cells viability, CellTiter-Glo, 72 h. Potency, µM (top dose mostly 46.1 µM), hits mostly cytotoxic. actives 3.4% (n = 400,000). AID 1347076; also: nearly all actives have a fitted effect of over 60% in size
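Cytotoxicity toward P-gp-expressing KB-V1 cells was determined as loss of CellTiter-Glo luminescence after 72 h at 37 degrees C. Compounds were tested in quantitative HTS format across a concentration range, with curves fitted to normalized data.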
MCF10A rereplic – inducers of DNA re-replication in MCF 10A breast cells; MCF 10A DNA re-replication, Hoechst nuclear intensity, 48 h; Potency, µM (titrated, usually from 46.1 µM), hits mostly activators; actives 2.9% (n = 350,000); AID 624296; also: nearly all actives have a fitted effect of over 50% in size
Hits are given with their value; – = inactive; ? = inconclusive; · = no result given; ! = not confirmed by another sample; [ ] = another dose, or the depositor's remark. Calls follow the shape of the dose curve; as a rule, active = well fitted curve in the direction sought with a large enough effect; inconclusive = small, poorly fitted or top-dose-only effect, or another doubt; inactive = no such curve, though single readings can be large; an effect the other way counts as inactive or inconclusive.

SMILES	KB-3-1 cytotox	HT1080NT lethal	SW480 rereplic	HT1080 IDH1KD tx	KB-V1 MDR tox	MCF10A rereplic
Cc1c(CNC2CCCCC2)c(C(=O)O)c(C)n1Cc1ccccc1F	–	·	·	·	?	·
Cc1ccc(C)c(NC(=O)COC(=O)CC2c3ccccc3CCN2S(=O)(=O)c2ccc(F)cc2)c1 (centres undefined)	–	–	–	–	20.6µM	–
O=C(COc1ccccc1)N(Cc1cccnc1)c1nc2c(F)cccc2s1	–	·	·	·	–	·
C=CCn1c(=S)[nH]c2ccc(Br)cc2c1=O	?	–	–	–	?	–
CCC(=O)NCCCc1nc2ccccc2n1Cc1ccccc1F	–	–	–	–	–	–
COc1cc2cc(CNc3ccccc3)c(=O)n(CC(=O)Nc3cc(C)cc(C)c3)c2cc1OC	–	·	·	·	–	·
O=Cc1nccc2ccccc12	–	–	–	–	–	?
Cc1ccc(-n2nnnc2-c2cnc3cc4c(cc3c2C)OCO4)cc1	–	–	–	–	23.1µM	–
Cc1[nH]c2ccccc2c1C=NNC(=O)c1cc(-c2cccnc2)nc2ccccc12	–	–	–	–	–	?
CCOC(=O)c1c(C)nc(C)c(C(=O)OCC)c1-c1ccc(O)c(OC)c1	–	–	3.7µM	–	–	?
Cc1[nH]n(-c2ccc(Br)cc2)c(=O)c1C=Nc1ccc(S(=O)(=O)Nc2nccs2)cc1	–	–	–	–	?	–
COc1ccc(-c2cn3ccccc3n2)cc1	?	?	–	?	?	–
COc1ccc2nc(-c3ccc(N)cc3)[nH]c2c1	–	–	–[9.22 µM]	–	–	–
Cc1ccc2c(c1)nnn2C1CCN(S(=O)(=O)c2ccc(C(=O)N3CC(C)CC(C)C3)cc2)CC1 (centres undefined)	16µM	–	–	–	?	–
N=C1C(c2ccccc2)=C(O)CN1c1ccc2c(c1)OCO2	–	–	–	–	–	16µM
COc1cccc(C2=NOC(C(=O)Nc3cc(OC)c(OC)c(OC)c3)C2)c1 (centres undefined)	–	–	–	–	21µM	?
CCC(=O)Nc1c(S(=O)(=O)c2ccccc2)c2nc3ccccc3nc2n1C(C)c1ccccc1 (centres undefined)	?	–	?	–	–	21µM
CCOc1ccc(S(=O)(=O)NCc2ccncc2)cc1NC(=O)c1ccccc1F	?	?	–	23.1µM	?	?
Cc1cccc(C(=O)N2CCNC(=O)C2CC(=O)Nc2ccc(F)cc2)c1 (centres undefined)	–	·	·	·	–	·
O=C(CC(c1cccs1)N1Cc2ccccc2C1=O)Nc1ccccc1 (centres undefined)	–	·	·	·	–	·
COc1ccc(OC)c(C2CC(=O)c3c([nH]c(C(=O)OCC4CCCCC4)c3C)C2)c1 (centres undefined)	–	·	·	·	–	·
Nc1ccc(N(c2ccccc2)c2ccc(N)cc2)cc1	?	16.4µM	?	20.6µM	?	–
O=C(NCc1ccncc1)c1ccc(Cn2cc(C(F)(F)F)ccc2=O)cc1	–	–	–	–	–	–
COc1ccccc1NC(=S)N(CCCN(C)C)Cc1cc2cc3c(cc2[nH]c1=O)OCO3	–	–	–	–	–	–
COc1cc(C(=O)N/N=C/c2ccsc2C)cc(OC)c1OC	0.65µM	0.92µM	0.65µM	0.58µM	0.58µM	?
SMILES	KB-3-1 cytotox	HT1080NT lethal	SW480 rereplic	HT1080 IDH1KD tx	KB-V1 MDR tox	MCF10A rereplic
O=C(COC(=O)c1ccccc1C(=O)c1ccc(Cl)c([N+](=O)[O-])c1)NC1CC1	8.2µM	6.51µM	?	4.61µM	–	3.26µM
COc1cc(NC(=O)Cn2c(=O)n(-c3ccccc3)c(=O)c3c4c(sc32)CCCC4)cc(OC)c1	–	·	·	·	?	·
O=C(NNc1ccccc1F)C1CCC1	–	–	–[9.22 µM]	–	?	–
COC(=O)c1cc(Cl)ccc1NCC(N)c1ccccc1 (centres undefined)	–	20.6µM	·	18.4µM	–	·
COc1ccc(-c2nnc(SCc3c(C)noc3C)n2N)cc1OC	–	–	–	–	7.31µM	–
CCOC(=O)CN1C(=O)N[C@H](c2ccc(Br)cc2)C(C(C)=O)=C1C	–	–	?	–	–	6.5µM
O=C(NCCc1ccccc1)c1cc(-c2ccccc2)c(N2CCOCC2)s1	–	–	–	–	–	?
CCOc1ccc(Nc2c(S(=O)(=O)c3ccccc3)cnc3ccc(CC)cc23)cc1	–	·	·	·	?	·
O=C(/C=C/c1ccc(S(=O)(=O)N2CCOCC2)cc1)Nc1ccc(F)c(F)c1F	?	–	–	–	21µM	–
CC(C)Cn1c2c(c(=O)[nH]c1=O)C(C(F)(F)F)(C(F)(F)F)N=C(CCC1CCCCC1)N2	–	?	–	?	?	16µM
CC1=CC(=O)C(C(C)C)=C/C1=N/OC(=O)c1cccc([N+](=O)[O-])c1	–	10µM	–	–[9.24 µM]	–	–
Nn1c(Cc2cccc3ccccc23)nnc1SCc1ccccc1Cl	–	–	–	–	–	–
C#CCN(C[C@@H]1[C@@H](OC(=O)Nc2cccs2)[C@@H](OC(=O)Nc2cccs2)Cn2c(=O)ccc(=O)n21)S(=O)(=O)c1ccc(C)cc1	?	18.4µM	·	16.4µM	–	·
O=C(Nc1ccc(Br)cn1)c1cccc(-c2cc3ccccc3oc2=O)c1	?	?	?	23µM	–	18µM
CCOc1ccc(Br)cc1C1C(C(=O)OC)=C(N)Oc2cc(N(C)C)ccc21 (centres undefined)	?	11.6µM	?	14.6µM	23.1µM	10.3µM
CC(C)NC(=O)c1cc2c(=O)n3ccccc3nc2s1	–	–	–	–	–	–
COC(=O)c1ccc(/C=C(\C#N)C(=O)NC(C)c2ccccc2)cc1 (centres undefined)	?	?	?	?	–	18µM
O=C(OC1CCOC1=O)c1ccccc1C(=O)c1ccc(Cl)c([N+](=O)[O-])c1 (centres undefined)	–	–[9.24 µM]	?	?	–	4.61µM
CCCn1c(N)c(Sc2ccccc2)c(=O)n(CCC)c1=O	–	–	–	–	13µM	–
Cc1cc2nn(-c3cccc4ccccc34)nc2cc1N	–	–	–	–	–	21µM
CN(c1ccccc1)c1cc(Br)nc(Br)c1	?	–	–	–	21µM	–
CCOC(=O)C(C(C)=O)c1c(Br)c(O)c(O)c2c(C(=O)c3ccc(C)cc3)coc12 (centres undefined)	–	8.9µM	?	8.9µM	21µM	?
Cc1cc(/C=C(\C#N)C(=O)NCCc2c[nH]c3ccccc23)c(C)n1C	–	–	–	–	–	–
C[N+]1(CC(=O)c2ccc3ccccc3c2)CCOCC1	?	·	·	·	–	·
